From article PMC7862700, “An all-to-all approach to the identification of sequence-specific readers for epigenetic DNA modifications on cytosine”

What was measured:
Experiment in all cases: DAPPL (digital affinity profiling via proximity ligation, sequencing); 10 mM Tris-HCl pH 7.5, 50 mM NaCl, 1 mM DTT, 4% glycerol, room temperature, 30 min; GST-TFs on glutathione beads, 16-mer random dsDNA library, 0.1% formaldehyde crosslink after washing; high values mean tight binding
Settings in all cases: protein: recombinant; tags: N-terminal GST; dsDNA, one strand shown
ETV1 = ETV1 (Homo sapiens, UniProt P50549 1-477)
How it was run: (§1)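 In yeast, human transcription factors were expressed with a GST fusion, then pulled down on glutathione beads and given DNA barcodes. Pooled with a tag-only sample, they were exposed to 200 nmole of a 16-mer random double-stranded DNA library (Tris/NaCl/DTT/glycerol buffer, room temperature, 30 min), washed, crosslinked with 0.1% formaldehyde, proximity-ligated using BsaI/T4 ligase for 1 h at 37 °C, PCR-amplified and read on an Illumina NextSeq500. Each hexamer's frequency of reads for a factor, divided by the matching frequency for the tag-only sample, gives the binding signal.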

ERF = biological target: T1, ERF (Homo sapiens, UniProt P50548 1-548)
T1 sequence: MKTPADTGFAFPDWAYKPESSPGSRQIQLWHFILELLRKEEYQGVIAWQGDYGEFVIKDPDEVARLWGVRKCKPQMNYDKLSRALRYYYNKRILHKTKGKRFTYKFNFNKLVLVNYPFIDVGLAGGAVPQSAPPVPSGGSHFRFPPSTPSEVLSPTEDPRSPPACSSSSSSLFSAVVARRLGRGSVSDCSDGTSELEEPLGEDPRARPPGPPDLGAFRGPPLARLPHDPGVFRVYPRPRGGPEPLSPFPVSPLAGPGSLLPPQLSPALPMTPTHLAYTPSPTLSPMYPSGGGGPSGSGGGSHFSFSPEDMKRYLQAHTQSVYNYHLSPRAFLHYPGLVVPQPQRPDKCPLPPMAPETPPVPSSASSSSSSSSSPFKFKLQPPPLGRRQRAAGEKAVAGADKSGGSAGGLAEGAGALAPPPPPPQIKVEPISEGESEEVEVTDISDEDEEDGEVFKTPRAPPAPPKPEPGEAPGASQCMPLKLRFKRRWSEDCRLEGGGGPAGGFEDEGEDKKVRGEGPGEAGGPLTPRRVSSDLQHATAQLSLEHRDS
How it was run: as §1

ETV3L = biological target: T2, ETV3L (Homo sapiens, UniProt Q6ZN32 1-361)
T2 sequence: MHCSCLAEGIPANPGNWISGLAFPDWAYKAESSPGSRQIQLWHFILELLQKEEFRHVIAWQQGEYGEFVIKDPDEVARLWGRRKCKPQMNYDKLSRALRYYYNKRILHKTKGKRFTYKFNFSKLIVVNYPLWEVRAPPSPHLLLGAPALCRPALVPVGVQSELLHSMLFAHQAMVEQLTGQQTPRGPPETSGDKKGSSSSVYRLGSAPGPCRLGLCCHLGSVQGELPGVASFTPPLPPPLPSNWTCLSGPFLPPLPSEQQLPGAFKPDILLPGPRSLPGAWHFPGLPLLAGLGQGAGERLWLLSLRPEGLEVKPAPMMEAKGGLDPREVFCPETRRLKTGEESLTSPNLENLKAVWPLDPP
How it was run: as §1

ETS2 = biological target: T3, ETS2 (Homo sapiens, UniProt P15036 1-469)
T3 sequence: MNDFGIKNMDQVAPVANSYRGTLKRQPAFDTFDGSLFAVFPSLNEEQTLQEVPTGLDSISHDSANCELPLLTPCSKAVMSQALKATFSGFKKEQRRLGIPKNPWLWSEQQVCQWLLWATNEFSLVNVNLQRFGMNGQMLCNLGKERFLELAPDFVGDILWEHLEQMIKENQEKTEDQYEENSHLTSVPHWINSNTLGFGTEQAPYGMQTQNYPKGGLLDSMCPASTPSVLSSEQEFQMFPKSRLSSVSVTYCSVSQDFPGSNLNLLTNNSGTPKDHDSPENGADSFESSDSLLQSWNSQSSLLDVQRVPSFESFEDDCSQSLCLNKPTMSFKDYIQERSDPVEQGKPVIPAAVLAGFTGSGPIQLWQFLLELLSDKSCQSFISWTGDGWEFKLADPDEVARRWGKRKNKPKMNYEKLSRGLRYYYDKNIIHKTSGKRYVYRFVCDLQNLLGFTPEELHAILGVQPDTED
How it was run: as §1

SPDEF = biological target: T4, SPDEF (Homo sapiens, UniProt O95238 1-335)
T4 sequence: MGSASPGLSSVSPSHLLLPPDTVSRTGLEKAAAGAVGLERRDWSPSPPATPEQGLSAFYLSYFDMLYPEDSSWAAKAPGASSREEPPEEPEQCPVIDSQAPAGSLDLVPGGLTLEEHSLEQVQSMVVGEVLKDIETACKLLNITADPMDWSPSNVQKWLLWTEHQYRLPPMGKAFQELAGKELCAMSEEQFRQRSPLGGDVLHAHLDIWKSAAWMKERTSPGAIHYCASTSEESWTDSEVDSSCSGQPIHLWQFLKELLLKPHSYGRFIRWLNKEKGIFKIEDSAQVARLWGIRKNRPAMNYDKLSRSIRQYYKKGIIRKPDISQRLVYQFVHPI
How it was run: as §1

ETV7 = biological target: T5, ETV7 (Homo sapiens, UniProt Q9Y603 1-341)
T5 sequence: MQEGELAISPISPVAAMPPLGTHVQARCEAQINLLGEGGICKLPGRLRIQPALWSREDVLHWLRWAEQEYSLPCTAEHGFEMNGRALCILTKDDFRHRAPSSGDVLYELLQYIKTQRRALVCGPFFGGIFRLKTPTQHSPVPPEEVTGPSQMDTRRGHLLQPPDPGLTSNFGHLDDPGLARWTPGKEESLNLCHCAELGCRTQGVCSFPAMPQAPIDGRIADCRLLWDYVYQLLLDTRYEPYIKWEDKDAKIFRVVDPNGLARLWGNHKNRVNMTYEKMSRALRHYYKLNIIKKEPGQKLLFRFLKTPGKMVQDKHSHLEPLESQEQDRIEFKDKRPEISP
How it was run: as §1

ELF5 = biological target: T6, ELF5 (Homo sapiens, UniProt Q9UKW6-2 1-255)
T6 sequence: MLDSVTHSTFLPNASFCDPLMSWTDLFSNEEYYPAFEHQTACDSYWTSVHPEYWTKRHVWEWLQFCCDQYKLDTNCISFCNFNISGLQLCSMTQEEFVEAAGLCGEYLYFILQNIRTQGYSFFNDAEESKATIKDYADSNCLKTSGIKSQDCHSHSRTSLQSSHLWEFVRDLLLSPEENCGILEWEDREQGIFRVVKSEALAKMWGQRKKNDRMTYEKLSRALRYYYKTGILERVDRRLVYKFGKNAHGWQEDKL
How it was run: as §1

ETV3 = biological target: T7, ETV3 (Homo sapiens, UniProt P41162-2 1-143)
T7 sequence: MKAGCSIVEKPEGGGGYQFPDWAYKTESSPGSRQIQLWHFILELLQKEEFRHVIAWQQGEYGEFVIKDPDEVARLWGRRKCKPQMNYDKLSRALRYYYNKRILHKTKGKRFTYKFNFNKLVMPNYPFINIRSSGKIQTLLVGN
How it was run: as §1

ETV6 = ETV6 (Homo sapiens, UniProt P41212 1-452)
How it was run: as §1

Chain of ETV1 (P50549 whole entry, the tested form may be a part): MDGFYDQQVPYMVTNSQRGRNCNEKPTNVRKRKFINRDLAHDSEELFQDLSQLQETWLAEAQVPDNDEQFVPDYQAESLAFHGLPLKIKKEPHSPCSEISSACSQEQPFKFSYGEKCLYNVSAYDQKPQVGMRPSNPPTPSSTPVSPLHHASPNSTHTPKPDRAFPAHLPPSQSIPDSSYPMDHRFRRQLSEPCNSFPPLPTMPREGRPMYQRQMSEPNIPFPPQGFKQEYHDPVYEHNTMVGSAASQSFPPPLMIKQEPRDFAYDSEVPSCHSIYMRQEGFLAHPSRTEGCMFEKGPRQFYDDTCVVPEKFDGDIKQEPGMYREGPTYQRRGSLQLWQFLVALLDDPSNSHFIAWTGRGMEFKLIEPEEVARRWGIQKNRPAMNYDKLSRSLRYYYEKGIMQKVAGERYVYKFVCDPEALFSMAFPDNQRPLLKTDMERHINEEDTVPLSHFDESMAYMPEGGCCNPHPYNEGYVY
Chain of ETV6 (P41212 whole entry): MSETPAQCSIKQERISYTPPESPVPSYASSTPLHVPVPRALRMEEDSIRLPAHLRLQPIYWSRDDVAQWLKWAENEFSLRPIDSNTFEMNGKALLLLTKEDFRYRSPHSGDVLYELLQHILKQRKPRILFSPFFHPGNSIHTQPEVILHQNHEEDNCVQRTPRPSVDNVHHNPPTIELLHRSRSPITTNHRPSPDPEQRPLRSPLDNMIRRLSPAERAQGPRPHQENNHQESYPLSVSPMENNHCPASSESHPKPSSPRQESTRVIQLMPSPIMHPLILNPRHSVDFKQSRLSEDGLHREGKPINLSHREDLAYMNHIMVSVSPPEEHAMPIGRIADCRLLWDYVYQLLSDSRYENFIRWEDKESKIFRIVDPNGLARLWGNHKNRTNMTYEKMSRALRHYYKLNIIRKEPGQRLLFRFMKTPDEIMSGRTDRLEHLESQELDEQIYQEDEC

**Q.** How did the binding signal (ETV1) turn out when ATTAAG was run?
**A.** 1.03 fold enrichment (6-mer frequency, TF over GST control)

**Q.** What about the binding signal (ERF) of the same sequence?
**A.** 1.16 fold enrichment (6-mer frequency, TF over GST control)

**Q.** What about the binding signal (ETV3L) of the same sequence?
**A.** 1.09 fold enrichment (6-mer frequency, TF over GST control)

**Q.** And the binding signal (ETS2)?
**A.** 1.01 fold enrichment (6-mer frequency, TF over GST control)

**Q.** What about the binding signal (SPDEF) of the same sequence?
**A.** 1.13 fold enrichment (6-mer frequency, TF over GST control)

**Q.** And the binding signal (ETV7)?
**A.** 1.12 fold enrichment (6-mer frequency, TF over GST control)

**Q.** And the binding signal (ELF5)?
**A.** 1.02 fold enrichment (6-mer frequency, TF over GST control)

**Q.** And the binding signal (ETV3)?
**A.** 1.04 fold enrichment (6-mer frequency, TF over GST control)

**Q.** What about the binding signal (ETV6) of the same sequence?
**A.** 1.11 fold enrichment (6-mer frequency, TF over GST control)
